# Cycloheximide cs: counter-screen for Shiga toxin inhibitors: cycloheximide protein synthesis inhibition. max response, %. cell reporter, cycloheximide protein synthesis inhibition counterscreen. 300,000 compounds, 12% hits; in the data active = max response mostly above about 13%, no sharp cut-off; inactive = mostly below about 14%; also: read at 38.3 µM for the half of the compounds with a filed dose; 0% is about no effect
# Shiga toxin inh: inhibitors of Shiga toxin in Vero cells; Vero cells, Shiga toxin protein synthesis inhibition reporter; inhibition, % at 38.7 µM; 290,000 compounds, 9.2% hits; in the data active = inhibition mostly above about 28%, no sharp cut-off; inactive = mostly below about 43%; also: 0% is about no effect
# Pf growth 48h: P. falciparum growth inhibition at 48 hours (one generation); P. falciparum luciferase growth in erythrocytes, 48 h; Potency, µM (titrated, usually from 28.7 µM), for the others: at the highest dose activity change, negative = inhibition, usual class: inhibitors; 310,000 compounds, 5.9% hits; AID 504832; also: potency is read from the fitted curve at half-maximal effect; % is scaled to controls: 0 for no effect and ±100 for the full control effect
#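 Read-out is firefly luciferase luminescence from an integrated reporter in P. falciparum, so falling signal marks reduced parasite growth. Infected erythrocytes were at 2% hematocrit and 0.1% parasitemia (final) in Albumax-supplemented RPMI 1640.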
# NS1 function inh: inhibitors of influenza NS1 protein function | 270,000 compounds, 0.4% hits | Potency, µM (highest dose often 46.1 µM), without a hit: at the top dose activity, positive = more growth; calls by dose curve; also: potency is read from the fitted curve at half-maximal effect; actives are rising curves; nearly all actives have a fitted effect of over 50% in size
#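 Recovery from NS1-induced slow growth read by OD600 in budding yeast switched to galactose assay medium (pH 6.0, -URA) at 1:100 dilution. Compound 23 nl per well; the matching strain lacking NS1 serves as control.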
# Sm TGR inh: inhibitors of Schistosoma mansoni thioredoxin glutathione reductase | Q962Y6 | 360,000 compounds, 3% hits | purified TGR, DTNB reduction, TNB absorbance 405 nm | Potency, µM (highest dose often 114 µM), without a hit: top-dose activity change, negative = inhibition, hits mostly inhibitors; also: potency is read from the fitted curve at half-maximal effect; % is scaled to controls: 0 for no effect and ±100 for the full control effect; nearly all actives have a fitted effect of over 60% in size
#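 First, TGR (20 nM dispensed) and NADPH were mixed with compound. Second, a 15 min room-temperature incubation followed. Third, further NADPH and then DTNB were added to start the reaction. Finally, TNB absorbance was monitored kinetically.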
# Pf growth 96h: inhibits malaria parasite growth, 96 h; P. falciparum luciferase reporter growth, 96 h; Potency, µM (highest dose often 28.7 µM), without a hit: top-dose activity change, negative = inhibition, most hits filed as inhibitors; 320,000 compounds, 6.9% hits; AID 504834; also: potency is read from the fitted curve at half-maximal effect; % is scaled to controls: 0 for no effect and ±100 for the full control effect
#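 Delayed-death screen, second-generation endpoint: infected erythrocytes, 2% hematocrit, 0.05% parasitemia final; 96 hours at 37 C, 5% CO2; luciferase detection reagent; luminescence decrease equals reduced growth.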
# * hit, by the source's call; ? = inconclusive; . = no result shown; + = active, no number; [ ] = remark or other dose. Compounds with a hit are over-represented: about 21% of the library has one in this group of screens. Unless noted, calls follow the shape of the dose curve; as a rule, active = well fitted curve in the direction sought with a large enough effect; inconclusive = small, poorly fitted or top-dose-only effect, or another doubt; inactive = no such curve, though single readings can be large; an effect the other way counts as inactive or inconclusive.
SMILES,Cycloheximide cs,Shiga toxin inh,Pf growth 48h,NS1 function inh,Sm TGR inh,Pf growth 96h
COc1ccc(CNc2nc3c(-c4ccccc4)nnn3c3ccccc23)cc1,.,.,.,.,1.4%,.
Fc1ccc(/C=N/N2CCN(Cc3ccccc3)CC2)cc1,20.5*,61.9*,19.1%,8.2%,4.2%,9.28µM*
COCCCNC(=O)C(=O)NCCCOC(C)C,-2.0,17.2,3.1%,4.1%,0.6%,11.7µM*
CS(=O)(=O)Nc1cccc(C2=NN(S(=O)(=O)c3ccc(F)cc3)C(c3cccs3)C2)c1 (stereo not drawn),-1.6,-8.8,-13.7%,?,-13.5%,?
CCOC(=O)N1CCN(C(=O)CSc2ccc3nnc(-c4cccnc4)n3n2)CC1,0.5,-3.0,34.0%,12.4%,9.3%,3.3%
CCc1cccc(NC(=O)CSc2nc3ccccc3nc2N2CCCCC2)c1,16.8,14.2,.,.,0.5%,.
O=C(NC(c1ccccc1)C(Cl)(Cl)Cl)c1ccccc1 (stereo not drawn),-2.0,4.6,?,8.0%,-4.3%,-29.5%
CCOc1ccc(C(C)=O)cc1COC(=O)c1ccccc1C(=O)N(C)Cc1ccccc1,.,.,?,.,20µM*,?
O=C(CNc1ccc2ccccc2c1)N/N=C/C=C/c1cccc([N+](=O)[O-])c1,-4.4,-2.8,20.3%,0.0%,-7.4%,?
COc1ccccc1Nc1nc2c(s1)CCC2,36.5*,68.0*,?,-7.0%,?,?
O=C(NCc1ccccc1)c1ccc(Br)cc1Br,22.6*,+,6.1%,3.0%,6.5%,45.2%
CCCn1c(CCC(=O)O)nc2cc(S(=O)(=O)N(CC)CC)ccc21,3.4,-9.6,-6.3%,9.7%,9.7%,-11.7%
FC(F)(F)c1cnc(N2CCCN(C(=S)Nc3ccccc3)CC2)c(Cl)c1,0.8,18.7,1.65µM*,3.5%,-5.9%,1.85µM*
O=S1(=O)CCO[C@H]2Cc3ccccc3[C@H]2N1Cc1ccccc1F,-4.0,-9.3,0.0%,3.5%,-20.8%,-39.9%
COc1ccc(C(=O)NNS(=O)(=O)c2ccccc2)cc1,17.1*,55.2,15.5%,14.6%,-1.2%,?
CN(CC(=O)Nc1c(Cl)cccc1Cl)C(=O)CCC1CCCC1,-0.3,-13.1,18.3%,-9.2%,-3.9%,?
O=C(N/N=C/c1ccccc1F)NC1CCCCC1,18.2*,33.1*,156.5%,-2.5%,3.4%,-3.7%
CN(Cc1cnccn1)Cc1c(C(=O)N2CCc3ccccc3C2)nc2ccc(Cl)cn12,-1.6,-24.7,11.7µM*,-4.5%,-20.4%[57.1 µM],?
O=C(/C=C/c1ccc(Cl)cc1)Nc1nc(-c2cccs2)ns1,.,.,.,.,-3.9%,.
CNC(=O)c1c(NC(=O)c2ccc(N3C(=O)CCC3=O)cc2)sc2c1CCCC2,-1.0,-2.3,8.1%,-3.1%,-9.5%,?
CCc1ccccc1NC(=O)c1ccc2c(O)c(S(=O)(=O)c3ccccc3)c(=O)[nH]c2c1,.,.,.,.,3.5%,.
COC(=O)c1sc2ccccc2c1-n1cccc1C(=O)C(=O)Nc1ccc(Cl)cc1,15.6,-9.5,27.9%,6.8%,1.7%,14.6%
COc1cc(C(C[N+](=O)[O-])c2c(-c3ccccc3)cc3ccccn23)cc(OC)c1OC (stereo not drawn),16.0,32.7,.,28.5%,8.91µM*,11.7µM*
COc1ccccc1NS(=O)(=O)c1ccc(C)c(C(=O)NCc2cccnc2)c1,.,.,?,.,-2.5%,?
CCCNC(=O)C(=O)Nc1ccc(N(C)C)cc1,31.3*,68.4*,497.0%,-0.3%,-29.8%,?
COc1ccccc1NC(=O)c1oc2ccccc2c1NC(=O)c1cc(OC)c(OC)c(OC)c1,.,.,.,-15.1%,.,.
COc1cc(-c2noc(C)c2/C=C/c2ccc(OC(C)=O)cc2)cc(OC)c1OC,-2.4,-3.0,-29.5%,1.6%,-55.0%,?
CCOCCCNS(=O)(=O)c1ccc(NC(=O)N2c3ccccc3Sc3ccccc32)cc1,2.5,-8.8,?,6.7%,-1.8%,11.7µM*
COc1cccc(N/C(SCc2ccccc2Cl)=C(/C#N)C(=O)NCc2cccs2)c1,5.4,-7.4,10.4µM*,2.4%,-13.9%,?
CCCC(C(=O)Nc1cc(S(=O)(=O)N2CCOCC2)ccc1OC)c1ccccc1 (stereo not drawn),1.0,4.1,?,12.8%,6.0%,?

# Bioassay records deposited in PubChem BioAssay by National Center for Advancing Translational Sciences (NCATS).
